Key:
Test in all cases: PBM binding z-score (relative to random genomic background probes); higher = stronger binding; sequences stand for … in GC…GCGATTGACAGCGTAGAATGAAGG
[1] = system: FXR:RXRa (NR concentration 270 nM, RXRa partner concentration 90 nM)
Procedure, shortened: (§1)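 Antibodies against each partner of ligand-free nuclear receptor dimers (one per run) detected binding on custom Agilent 4×180K protein-binding microarrays after 1 h incubation. The double-stranded probes had 34-nt variable regions carrying direct-repeat seeds, single-nucleotide variants, half-site ablations and random human genomic background sequences. Binding z-scores, from regression-normalized fluorescence, use the random background probes as reference.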

[2] = system: LXRa:RXRa (NR concentration 270 nM, RXRa partner concentration 90 nM)
Procedure, shortened: as §1

[3] = system: LXRa homodimer (NR concentration 270 nM)
Procedure, shortened: as §1

[4] = system: LXRb:RXRa (NR concentration 270 nM, RXRa partner concentration 90 nM)
Procedure, shortened: as §1

[5] = system: LXRb homodimer (NR concentration 270 nM)
Procedure, shortened: as §1

[6] = system: PPARa:RXRa (NR concentration 270 nM, RXRa partner concentration 90 nM)
Procedure, shortened: as §1

[7] = system: PPARg:RXRa (NR concentration 180 nM, RXRa partner concentration 90 nM)
Procedure, shortened: as §1

[8] = system: PPARg:RXRa 270nM:90nM, anti-RXR (NR concentration 270 nM, RXRa partner concentration 90 nM)
Procedure, shortened: as §1

[9] = system: PPARg:RXRa 30nM:10nM, anti-RXR (NR concentration 30 nM, RXRa partner concentration 10 nM)
Procedure, shortened: as §1

[10] = system: PPARg:RXRa 90nM:30nM, anti-RXR (NR concentration 90 nM, RXRa partner concentration 30 nM)
Procedure, shortened: as §1

[11] = system: PPARg:RXRa DBDmut IVT, anti-RXR (DBD mutation: RXRa K156A/R161A, NR concentration 270 nM, RXRa partner concentration 90 nM)
Procedure, shortened: as §1

[12] = system: PPARg:RXRa IVT, anti-PPARg (NR concentration 270 nM, RXRa partner concentration 90 nM)
Procedure, shortened: as §1

[13] = system: PPARg DBDmut:RXRa IVT, anti-PPARg (DBD mutation: PPARg1 K132A/R137A, NR concentration 270 nM, RXRa partner concentration 90 nM)
Procedure, shortened: as §1

[14] = system: PPARg DBDmut IVT, anti-PPARg (DBD mutation: PPARg1 K132A/R137A, NR concentration 270 nM)
Procedure, shortened: as §1

[15] = system: PPARg homodimer (NR concentration 180 nM)
Procedure, shortened: as §1

[16] = system: PXR:RXRa (NR concentration 270 nM, RXRa partner concentration 90 nM)
Procedure, shortened: as §1

[17] = system: PXR homodimer (NR concentration 270 nM)
Procedure, shortened: as §1

[18] = system: RARa:RXR (NR concentration 270 nM, RXRa partner concentration 90 nM)
Procedure, shortened: as §1

[19] = system: RARa homodimer (NR concentration 270 nM)
Procedure, shortened: as §1

[20] = system: RARb:RXRa (NR concentration 270 nM, RXRa partner concentration 90 nM)
Procedure, shortened: as §1

Work on ACTAGCAGGCCAAGTTTGGGTCAGTCAAACAAAG yielded a PBM binding z-score [1] of 0.028, a PBM binding z-score [2] of -0.244 and a PBM binding z-score [3] of -0.318. It also gave a PBM binding z-score [4] of -0.0247, a PBM binding z-score [5] of -0.904 and a PBM binding z-score [6] of 0.619. For the same sequence, the PBM binding z-score [7] was -0.396, the PBM binding z-score [8] was -0.173 and the PBM binding z-score [9] was -0.835. The PBM binding z-score [10] was -0.45, the PBM binding z-score [11] was 0.456 and the PBM binding z-score [12] was 0.754. It also gave a PBM binding z-score [13] of -0.643, a PBM binding z-score [14] of -0.95 and a PBM binding z-score [15] of -0.103. For the same sequence, the PBM binding z-score [16] was 0.0962, the PBM binding z-score [17] was -0.463 and the PBM binding z-score [18] was 0.649. For the same sequence, the PBM binding z-score [19] was -0.408 and the PBM binding z-score [20] was 1.21.

With CCGACTGGGGCAGAAACGTTACCATACCATCCGG the PBM binding z-score [1] was -0.564, the PBM binding z-score [2] was -0.949 and the PBM binding z-score [3] was -0.452. The PBM binding z-score [4] was -0.779, the PBM binding z-score [5] was -0.864 and the PBM binding z-score [6] was -1. For the same sequence, the PBM binding z-score [7] was 0.724, the PBM binding z-score [8] was -0.373 and the PBM binding z-score [9] was -0.314. For the same sequence, the PBM binding z-score [10] was -0.369, the PBM binding z-score [11] was 1.22 and the PBM binding z-score [12] was 0.558. It also gave a PBM binding z-score [13] of -0.521, a PBM binding z-score [14] of -0.904 and a PBM binding z-score [15] of -0.18. It also gave a PBM binding z-score [16] of -0.851, a PBM binding z-score [17] of -0.758 and a PBM binding z-score [18] of -0.735. For the same sequence, the PBM binding z-score [19] was 0.0145 and the PBM binding z-score [20] was -0.053.

With ACTAGTTGGTCAGCTGAGGTCTCACACAATTCGG the PBM binding z-score [1] was 0.132, the PBM binding z-score [2] was -0.314 and the PBM binding z-score [3] was -0.301. For the same sequence, the PBM binding z-score [4] was -0.188, the PBM binding z-score [5] was -0.19 and the PBM binding z-score [6] was 0.142. For the same sequence, the PBM binding z-score [7] was 0.384, the PBM binding z-score [8] was 0.246 and the PBM binding z-score [9] was -0.202. The PBM binding z-score [10] was 0.00207, the PBM binding z-score [11] was 1.19 and the PBM binding z-score [12] was 0.901. For the same sequence, the PBM binding z-score [13] was 0.251, the PBM binding z-score [14] was 0.203 and the PBM binding z-score [15] was 0.325. It also gave a PBM binding z-score [16] of 0.286, a PBM binding z-score [17] of -0.249 and a PBM binding z-score [18] of 0.165. For the same sequence, the PBM binding z-score [19] was 0.106 and the PBM binding z-score [20] was 1.05.

Sequence TCTAGTTGGCCAAAGGTCACACACTCGAAATGCG has a PBM binding z-score [1] of 5.4, a PBM binding z-score [2] of 5.41 and a PBM binding z-score [3] of 3.89. For the same sequence, the PBM binding z-score [4] was 5.44, the PBM binding z-score [5] was 1.17 and the PBM binding z-score [6] was 6.16. For the same sequence, the PBM binding z-score [7] was 11, the PBM binding z-score [8] was 9.37 and the PBM binding z-score [9] was 11.1. For the same sequence, the PBM binding z-score [10] was 11.3, the PBM binding z-score [11] was 2.73 and the PBM binding z-score [12] was 5.56. The PBM binding z-score [13] was 0.249, the PBM binding z-score [14] was 0.877 and the PBM binding z-score [15] was 6.18. The PBM binding z-score [16] was 5.82, the PBM binding z-score [17] was 1.45 and the PBM binding z-score [18] was 6.89. For the same sequence, the PBM binding z-score [19] was 3.8 and the PBM binding z-score [20] was 4.93.

Work on GCTGCTAGGTCAGGTTGGTCCGCTAACGGGTACG yielded a PBM binding z-score [1] of 1.45, a PBM binding z-score [2] of 0.788 and a PBM binding z-score [3] of -0.309. For the same sequence, the PBM binding z-score [4] was 0.439, the PBM binding z-score [5] was 0.221 and the PBM binding z-score [6] was 1.46. It also gave a PBM binding z-score [7] of 0.195, a PBM binding z-score [8] of 0.764 and a PBM binding z-score [9] of -0.421. For the same sequence, the PBM binding z-score [10] was 0.25, the PBM binding z-score [11] was 2.43 and the PBM binding z-score [12] was 2.33. It also gave a PBM binding z-score [13] of -0.695, a PBM binding z-score [14] of -0.237 and a PBM binding z-score [15] of 0.526. It also gave a PBM binding z-score [16] of 0.421, a PBM binding z-score [17] of -0.826 and a PBM binding z-score [18] of 0.786. It also gave a PBM binding z-score [19] of -0.467 and a PBM binding z-score [20] of 3.27.

Work on TATACAGGGTCAAAGGCCAGGGTACGAATGTCGA yielded a PBM binding z-score [1] of 6.87, a PBM binding z-score [2] of 6.23 and a PBM binding z-score [3] of 2.51. It also gave a PBM binding z-score [4] of 4.8, a PBM binding z-score [5] of 2.5 and a PBM binding z-score [6] of 6.27. It also gave a PBM binding z-score [7] of 8.53, a PBM binding z-score [8] of 7.29 and a PBM binding z-score [9] of 5.77. The PBM binding z-score [10] was 6.97, the PBM binding z-score [11] was 2.06 and the PBM binding z-score [12] was 4.98. It also gave a PBM binding z-score [13] of 2.34, a PBM binding z-score [14] of 1.6 and a PBM binding z-score [15] of 2.3. The PBM binding z-score [16] was 4.41, the PBM binding z-score [17] was 0.905 and the PBM binding z-score [18] was 6.05. The PBM binding z-score [19] was 1.67 and the PBM binding z-score [20] was 4.48.

— the supplement of paper PMC6555819
